Assay [1] in a line: reducers of endogenous Her2 protein level, primary screen, SKBR3 breast tumor cells, AlphaScreen, ATP viability (AID 461;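 active = Her2 level under about 52% in both replicate screens, with viability over 70% of control, limit read from the data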;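 for Her2 level: lower value means less Her2 protein in the cells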;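 for viability: percent of carrier control wells set as 100% viability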). The conditions noted are these: 18-24 h, measured here: SKBR3 viability, ATP luminescence, at 10 µM. Background: In Alpha technology, singlet oxygen from a donor bead excites a nearby acceptor bead.
Assay [2] has as its target Receptor tyrosine-protein kinase erbB-2 (Homo sapiens) (UniProt P04626). Described as above. The note with it: 18-24 h, at 10 µM, stronger effect = lower value.
A short description of assay [3]: SK-BR-3 cell growth inhibitors, pilot screen, 24 h, human (AID 572;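 active = viability at or below 10% of carrier control in both of two separate runs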;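 note: compound exposure lasted between 18 and 24 h rather than exactly 24 h; 100% = carrier-treated control wells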). The note with it: SK-BR-3 viability, CellTiter-Glo luminescence, at 10 µM, stronger effect = lower value. (ATP-based viability assays read luminescence as a measure of living cells.)
Assay [4] can be described thus: HUVEC growth inhibition – cell-based, human, primary screen (AID 575;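 active = viability at or below 30% in both replicate assays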;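 note: 100% = median of untreated cell wells with 0.1% DMSO on each plate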). The note with it: HUVEC proliferation, CellTiter-Glo luminescence, 72 h; at 10 µM; stronger effect = lower value.
Assay [5] is described as follows: growth inhibitors of H69AR lung tumor, primary screen, human, duplicate replicates (AID 580).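 Note: 100% = mean luminescence of untreated wells and 0% = no signal.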 The conditions noted are these: H69AR lung tumor cells viability, ATP luminescence, 72 h; at 10 µM; stronger effect = lower value.
Assay [6] can be described thus: reversal of MRP1-mediated doxorubicin resistance, pilot screen, H69AR cells, doxorubicin co-treatment (AID 601;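 active = viability loss from added drug above about 55%, and viability with drug at most 40%, in both replicates, limit read from the data, passing the limit was not always enough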). The conditions noted are these: CellTiter-Glo, 72 h, at 10 µM; for differential viability (reversal): stronger effect = higher value.
Assay [7] can be described thus: 384-well plate pilot, post-Golgi transport modulator project, inhibition of yeast transport mutant growth (AID 636; in the data active = inhibition above about 31%). The conditions noted are these: absorbance 615 nm, about 18 h, stronger effect = higher value.
A short description of assay [8]: growth suppression of yeast trafficking mutant, preliminary HTS, modulators of trafficking downstream of Golgi apparatus project, 1536-format plate, OD 615 nm (AID 637; in the data active = inhibition above about 30%). The conditions noted are these: yeast transport mutant growth, absorbance 615 nm, 18 h; stronger effect = higher value.
A short description of assay [9]: OD615 S. cerevisiae growth inhibition, permissive medium, pilot counter-assay, permissive growth control for S. cerevisiae lifespan shortening project (AID 705;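 active = growth inhibition above 25% in both replicates, a cutoff set 3 SD above the mean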). The conditions noted are these: OD615, 24 h, at 10 µM, stronger effect = higher value.
The nature of assay [10]: Restrictive medium S. cerevisiae growth inhibition, OD615, pilot screen of yeast lifespan reduction project, restrictive growth control (AID 706;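 active = growth inhibition above a set limit, 3 SD over mean compound inhibition, in both replicates, cut at about 43% in these data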;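 note: modified DeaD lifespan yeast strain shifted to restrictive glucose medium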). The conditions noted are these: OD615, 48 h, at 10 µM, stronger effect = higher value.
Assay [11] can be described thus: viability gain of MRP-1-high H69AR cells under doxorubicin, pilot screen, MRP-1 activator project, CellTiter-Glo, duplicate (AID 807;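 active = viability increase at or above a cutoff of the median across tested compounds plus 3 SD, cut at about 8.5% in these data, passing the limit was not always enough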;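 note: compound pretreatment 18-22 h then 72 h combined with doxorubicin; 0% = doxorubicin alone and 100% = vehicle without doxorubicin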). The conditions noted are these: H69AR viability with doxorubicin, CellTiter-Glo luminescence; at 10 µM; stronger effect = higher value.
A short description of assay [12]: growth suppression of beta-catenin knockout HCT116, pilot screen, human colon tumor cells (AID 823;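 active = cell viability at or below a set limit in both duplicate runs, the limit being the all-compound median minus 4 SD, cut at about 23% in these data, passing the limit was not always enough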;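 note: 0% = wells killed by 20 µM Hyamine and 100% = untreated DMSO cell wells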). The conditions noted are these: CellTiter-Glo, 60 h, at 10 µM, stronger effect = lower value.
The nature of assay [13]: growth suppression of PTEN-deleted HCT116, pilot screen, cell-based, HCT116 clonal line, CellTiter-Glo (AID 824;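 active = viability at or below 27.92% in each of two runs, the all-compound median minus 4 SD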;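 note: 0% = 20 µM Hyamine control and 100% = vehicle cell control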). The conditions noted are these: 60 h, at 10 µM, stronger effect = lower value.
Assay [14] is described as follows: inhibitors of the yeast RAM network, pilot screen, dse1pr::URA3 reporter, 5-FOA selection (AID 869;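 active = inhibition over a set limit, the all-compound mean plus 3 SD, in both replicate runs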;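 note: 0% = DMSO wells with no growth and 100% = 10 µM 1-NA-PP1 with full growth; RAM network block rescues cells from 5-FOA so hits raise OD615 growth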). The note with it: S. cerevisiae dse1pr::URA3 5-FOA growth, OD615, 2 d; at 10 µM; stronger effect = higher value; strain carries analog-sensitive mutant Cbk1 kinase.
Assay [15] can be described thus: RAM signaling pathway blockade in yeast – S. cerevisiae, Pdr1DBD-CYC8 efflux-inhibited sensitized strain, primary screen (AID 1298;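 active = RAM network inhibition above 8.4% in each of two replicates, 3 SD over the compound average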;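 note: 0% = DMSO untreated cells without growth and 100% = 10 µM 1-NA-PP1 full growth; higher means more yeast growth rescued from 5-FOA killing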). The conditions noted are these: S. cerevisiae cbk1-as DSE1-URA3 strain, 5-FOA growth OD615, 2 d; at 50 µM; stronger effect = higher value.
The mark [16] stands for this setting: H69AR cells + 2 uM doxorubicin, measured here: viability with 2 uM doxorubicin, stronger effect = lower value.
The mark [17] stands for this setting: H69AR cells, compound alone cytotoxicity.

Inconclusive results are not listed. Active and inactive are the calls of the source.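 Rule for the calls, unless noted: active = viability at or under a set limit in both replicates, limit being median viability minus 3 SD (cut at about 48% in these data, passing the limit was not always enough); inconclusive = at or under the limit in just one replicate; inactive = at or above the limit in both replicates.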

A word on the viability: it is a read-out of living cells in per cent, often relative to untreated cells. A word on the inhibition: it is the relative decrease from the control value, in per cent.

Sequence of Receptor tyrosine-protein kinase erbB-2 (Homo sapiens) (P04626 whole entry, looked up): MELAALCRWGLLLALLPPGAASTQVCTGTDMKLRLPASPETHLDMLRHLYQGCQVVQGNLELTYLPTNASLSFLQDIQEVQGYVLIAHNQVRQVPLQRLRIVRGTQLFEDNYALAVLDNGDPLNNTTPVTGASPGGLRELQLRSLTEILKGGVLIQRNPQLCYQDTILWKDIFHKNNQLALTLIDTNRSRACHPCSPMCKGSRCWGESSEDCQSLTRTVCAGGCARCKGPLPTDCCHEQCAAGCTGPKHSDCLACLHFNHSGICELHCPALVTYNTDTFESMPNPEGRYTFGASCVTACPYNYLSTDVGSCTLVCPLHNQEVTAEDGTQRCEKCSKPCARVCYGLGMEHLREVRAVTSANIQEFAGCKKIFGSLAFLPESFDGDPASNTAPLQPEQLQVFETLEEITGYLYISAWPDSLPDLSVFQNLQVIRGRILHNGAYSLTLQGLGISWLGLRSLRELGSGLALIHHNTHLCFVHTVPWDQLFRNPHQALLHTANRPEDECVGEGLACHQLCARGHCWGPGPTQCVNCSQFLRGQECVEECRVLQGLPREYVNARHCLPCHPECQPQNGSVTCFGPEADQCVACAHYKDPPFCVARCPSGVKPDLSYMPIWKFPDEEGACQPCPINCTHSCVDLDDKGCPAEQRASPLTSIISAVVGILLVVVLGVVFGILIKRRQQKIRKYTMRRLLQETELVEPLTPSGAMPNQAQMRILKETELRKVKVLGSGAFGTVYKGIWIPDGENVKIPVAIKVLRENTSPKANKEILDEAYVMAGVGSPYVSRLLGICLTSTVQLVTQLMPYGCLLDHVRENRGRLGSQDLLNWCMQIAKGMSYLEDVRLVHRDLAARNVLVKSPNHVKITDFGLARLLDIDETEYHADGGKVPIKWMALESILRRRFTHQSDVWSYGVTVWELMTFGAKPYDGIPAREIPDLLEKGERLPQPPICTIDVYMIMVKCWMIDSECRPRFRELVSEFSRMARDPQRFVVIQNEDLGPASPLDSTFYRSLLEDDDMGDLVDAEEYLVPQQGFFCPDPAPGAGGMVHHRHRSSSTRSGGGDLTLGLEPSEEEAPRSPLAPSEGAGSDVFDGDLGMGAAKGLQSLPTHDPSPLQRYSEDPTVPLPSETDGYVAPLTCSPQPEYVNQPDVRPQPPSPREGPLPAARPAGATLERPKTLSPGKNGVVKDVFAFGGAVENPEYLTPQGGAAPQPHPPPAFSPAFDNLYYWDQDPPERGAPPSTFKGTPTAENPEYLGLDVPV

Take `COC(=O)CN1C(=O)C(O)(CC(=O)c2ccc(C)cc2)c2cc(Br)ccc21` (stereo not drawn): the viability in assay [1] is 102%; in assay [3] it was 102% (inactive); in assay [4], 88.2% (inactive); in [5], 81.6% (inactive); in [6] (setting [16]), 93.3%; in [6] (setting [17]), 81.6%. For the same compound, the viability in [12] was 91% (inactive); in assay [13] it was 92.5% (inactive). In addition, the Her2 level in [2] was 96.5% (inactive). Moreover, the differential viability (reversal) in [6] (H69AR cells + 2 uM doxorubicin) was -11.8% (inactive). The inhibition in [7] was -0.27% (inactive); in assay [8] it was -1.5% (inactive); in [14], 1.67% (inactive). For the same compound, the growth inhibition was -15.5% (inactive) in [9] and 2.94% (inactive) in assay [10]. Further, the viability increase in assay [11] was -0.78% (inactive). Moreover, the RAM network inhibition in assay [15] is 2.87% (inactive).
For the compound `CN1CCN(C(=O)C2CCN(S(=O)(=O)c3ccc4c(c3)oc(=O)n4C)CC2)CC1`, the viability in [1] was 89%; in assay [3], 89% (inactive); in [4] it was 94.4% (inactive); in assay [5], 107% (inactive); in [6] (setting [16]), 92.4%; in [6] (setting [17]) it was 107%. For the same compound, the viability in assay [12] and in [13] was 102% (inactive) in each case. In assay [2], the Her2 level is 104% (inactive). Also, the differential viability (reversal) in assay [6] (H69AR cells + 2 uM doxorubicin) was 14.3% (inactive). In addition, the inhibition was -2.95% (inactive) in assay [7], 9.5% (inactive) in assay [8] and 2.46% (inactive) in [14]. Moreover, the growth inhibition in [9] was -6.74% (inactive); in assay [10], -5.41% (inactive). The viability increase in assay [11] was 1.79% (inactive). The RAM network inhibition in [15] was 3.79% (inactive).
Regarding `CC(=O)c1cccc(NC(=O)CCOc2ccccc2)c1`, the viability in assay [1] is 96%; in assay [3] it was 96% (inactive); in assay [4], 106% (inactive); in [5], 98.3% (inactive); in assay [6] (setting [16]) it was 96.3%; in [6] (setting [17]), 98.3%. The viability in assay [12] was 102% (inactive); in assay [13], 95% (inactive). Also, the Her2 level in assay [2] was 121% (inactive). Also, the differential viability (reversal) in assay [6] (H69AR cells + 2 uM doxorubicin) is 1.96% (inactive). The inhibition in [7] was 1.04% (inactive); in [8] it was -12.8% (inactive); in [14], 1.27% (inactive). Moreover, the values for the growth inhibition in assay [9] and in [10] were 5.62% (inactive) and 4.36% (inactive), respectively. Moreover, the viability increase in [11] is -1.33% (inactive). Also, the RAM network inhibition in [15] was 1.57% (inactive).
In the case of `COc1cc(C2c3c(oc4ccccc4c3=O)C(=O)N2c2ccc(C)cn2)ccc1O` (stereo not drawn), the viability in assay [1] is 66%; in assay [3], 66% (inactive); in assay [4], 94.6% (inactive); in [5], 101% (inactive); in assay [6] (setting [16]), 100%; in [6] (setting [17]) it was 101%. Also, the viability was 91.9% (inactive) in [12] and 88.4% (inactive) in assay [13]. In addition, in [2], the Her2 level is 114% (inactive). Besides, the differential viability (reversal) in [6] (H69AR cells + 2 uM doxorubicin) was 1.23% (inactive). Further, the inhibition in assay [7] is -0.9% (inactive); in assay [8] it was -4% (inactive); in assay [14] it was 0.865% (inactive). Further, the values for the growth inhibition in [9] and in assay [10] were -6.67% (inactive) and -1.33% (inactive), respectively. In addition, in [11], the viability increase is -2.69% (inactive). The RAM network inhibition in assay [15] is 4.26% (inactive).
`Cc1cccc(-n2nc3c(c2NC(=O)CCC2CCCCC2)CS(=O)C3)c1C` (stereo not drawn): the viability was 95% in assay [1]; 95% (inactive) in [3]; 86.3% (inactive) in assay [4]; 90.9% (inactive) in assay [5]; 89.3% in [6] (setting [16]); 90.9% in [6] (setting [17]). Also, the results for the viability in [12] and in [13] were 91.8% (inactive) and 92.1% (inactive), respectively. Besides, in [2], the Her2 level was 94.5% (inactive). The differential viability (reversal) in assay [6] (H69AR cells + 2 uM doxorubicin) was 1.55% (inactive). Moreover, the inhibition was -4.13% (inactive) in assay [7], 1.33% (inactive) in assay [8] and 1.02% (inactive) in assay [14]. Besides, the growth inhibition in assay [9] was -8.41% (inactive); in assay [10] it was 1.94% (inactive). The viability increase in [11] is -1.85% (inactive). The RAM network inhibition in assay [15] is 1.36% (inactive).
For the compound `Cc1cccc(C(=O)N2CCN(C(=O)c3cccc(C)c3)C(C)C2)c1` (stereo not drawn), the viability was 110% in assay [1]; 110% (inactive) in assay [3]; 107% (inactive) in assay [4]; 90.3% (inactive) in assay [5]; 87.7% in assay [6] (setting [16]); 90.3% in [6] (setting [17]). The values for the viability in [12] and in assay [13] were 95.9% (inactive) and 96.2% (inactive), respectively. In assay [2], the Her2 level was 116% (inactive). The differential viability (reversal) in assay [6] (H69AR cells + 2 uM doxorubicin) is 2.61% (inactive). The figures for the inhibition in assay [7], in [8] and in assay [14] were -1.76% (inactive), 24.8% (inactive) and 0.75% (inactive), respectively. Further, the growth inhibition was -19.2% (inactive) in [9] and -9.12% (inactive) in [10]. Moreover, in assay [11], the viability increase was 0.74% (inactive). Also, in [15], the RAM network inhibition was 0.55% (inactive).
Regarding `CCC(C)NC(=O)c1cc(CC(C)C)on1` (stereo not drawn), the viability is 84% in [1]; 84% (inactive) in assay [3]; 95.5% (inactive) in [4]; 83.6% (inactive) in assay [5]; 94.7% in [6] (setting [16]); 83.6% in [6] (setting [17]). In addition, the viability in [12] is 102% (inactive); in [13], 103% (inactive). Also, the Her2 level in assay [2] is 111% (inactive). Moreover, the differential viability (reversal) in assay [6] (H69AR cells + 2 uM doxorubicin) is -11.1% (inactive). Moreover, the inhibition in assay [7] is -0.26% (inactive); in [8], 18.3% (inactive); in assay [14] it was -0.07% (inactive). Also, the growth inhibition was -2.93% (inactive) in assay [9] and -0.685% (inactive) in assay [10]. Also, in assay [11], the viability increase is 1.13% (inactive). In assay [15], the RAM network inhibition was 2.69% (inactive).
For the compound `O=C(NCc1cccs1)C(Cc1ccccc1)n1cccc1` (stereo not drawn), the viability is 114% in assay [1]; 114% (inactive) in [3]; 106% (inactive) in assay [4]; 94.6% (inactive) in assay [5]; 86% in assay [6] (setting [16]); 94.6% in assay [6] (setting [17]). Further, the viability in assay [12] is 92.6% (inactive); in assay [13], 89.9% (inactive). The Her2 level in assay [2] is 110% (inactive). The differential viability (reversal) in [6] (H69AR cells + 2 uM doxorubicin) is 8.57% (inactive). For the same compound, the figures for the inhibition in assay [7], in [8] and in assay [14] were -1.67% (inactive), -5.67% (inactive) and 3.21% (inactive), respectively. The figures for the growth inhibition in assay [9] and in assay [10] were 3.97% (inactive) and -4.98% (inactive), respectively. Also, the viability increase in assay [11] is 0.04% (inactive). For the same compound, the RAM network inhibition in assay [15] was 3.72% (inactive).
Regarding `CCC(CC)C(=O)NCCc1cc2ccc(C)cc2[nH]c1=O`, the viability is 99% in [1]; 99% (inactive) in assay [3]; 85.2% (inactive) in assay [4]; 87.6% (inactive) in assay [5]; 92.9% in [6] (setting [16]); 87.6% in [6] (setting [17]). Moreover, the viability in assay [12] was 102% (inactive); in assay [13], 97.4% (inactive). Further, in [2], the Her2 level was 95% (inactive). Moreover, in assay [6] (H69AR cells + 2 uM doxorubicin), the differential viability (reversal) was -5.36% (inactive). The inhibition in assay [7] is -4.8% (inactive); in assay [8], 4.67% (inactive); in assay [14] it was 0.02% (inactive). Further, the values for the growth inhibition in assay [9] and in assay [10] were 1.09% (inactive) and 0.345% (inactive), respectively. In addition, the viability increase in assay [11] was -2.76% (inactive). The RAM network inhibition in assay [15] was 4.75% (inactive).

The values are drawn from PubChem BioAssay.
